PME-1 inh – PME-1 inhibitors via competitive probe labeling, primary screen, biochemical, fluorescence polarization, FP-Rh probe, HTS; 320,000 tested, 0.53% active; inhibition, % at 5.9 µM; recombinant PME-1; Protein phosphatase methylesterase 1 (Homo sapiens), Q9Y570;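 active = inhibition above the campaign mean of all compounds plus 3 SD, cut at about 26% in these data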;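 also: competitive labeling of PME-1 active site by serine hydrolase directed probe; 0% = PME-1 with DMSO and 100% = wells lacking PME-1 enzyme; inhibitors block probe labeling so polarization falls and inhibition rises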
Target sequence (Q9Y570 whole entry, looked up): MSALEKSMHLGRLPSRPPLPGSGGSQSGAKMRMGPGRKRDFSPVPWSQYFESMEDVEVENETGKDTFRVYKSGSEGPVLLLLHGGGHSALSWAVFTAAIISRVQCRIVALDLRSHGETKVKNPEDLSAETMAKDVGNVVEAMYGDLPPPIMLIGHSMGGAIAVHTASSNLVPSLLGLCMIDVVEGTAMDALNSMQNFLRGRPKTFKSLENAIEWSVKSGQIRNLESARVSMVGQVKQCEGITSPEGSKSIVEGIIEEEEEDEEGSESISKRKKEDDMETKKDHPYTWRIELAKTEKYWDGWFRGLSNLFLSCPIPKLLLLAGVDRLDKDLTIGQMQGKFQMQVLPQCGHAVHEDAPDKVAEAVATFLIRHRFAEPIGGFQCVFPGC
PAD4 inh – human PAD4 inhibitors, primary screen, biochemical, fluorescence polarization, 1536-well format; Protein-arginine deiminase type-4 (Homo sapiens), Q9UM07; recombinant PAD4, RCA probe fluorescence polarization; inhibition, % at 6.36 µM; 330,000 tested, 0.41% active; AID 485272, 2010;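 active = percent inhibition above a cutoff equal to the mean of all tested compounds plus 3 SD, cut at about 15% in these data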;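 also: 0% = PAD4 with RCA probe and DMSO and 100% = probe without PAD4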
pPAFAH FP inh – pPAFAH enzyme inhibitors, primary screen, biochemical, fluorescence polarization, human. Platelet-activating factor acetylhydrolase (Homo sapiens), Q13093. recombinant pPAFAH, FP-rhodamine probe fluorescence polarization. inhibition, % at 3.39 µM. 330,000 tested, 1.5% active;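 active = inhibition above the mean inhibition across the screen plus 3 SD, cut at about 25% in these data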;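 also: inhibitors block binding of the rhodamine activity-based probe so polarization drops; 0% = enzyme with DMSO and 100% = wells lacking pPAFAH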
GSTO1 counter – inhibitors of recombinant GSTO1, primary screen, counter-screen for RBBP9 inhibitor project, biochemical, fluorescence polarization; Glutathione S-transferase omega-1 (Homo sapiens), P78417; activity-based probe fluorescence polarization; inhibition, % at 5.96 µM; 300,000 tested, 1.1% active; AID 1974, 2009;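 active = inhibition above the campaign mean inhibition plus 3 SD, cut at about 35% in these data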;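 also: 0% = GSTO1-1 with DMSO and 100% = wells lacking GSTO1-1 enzyme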
Target sequence (P78417 whole entry, looked up): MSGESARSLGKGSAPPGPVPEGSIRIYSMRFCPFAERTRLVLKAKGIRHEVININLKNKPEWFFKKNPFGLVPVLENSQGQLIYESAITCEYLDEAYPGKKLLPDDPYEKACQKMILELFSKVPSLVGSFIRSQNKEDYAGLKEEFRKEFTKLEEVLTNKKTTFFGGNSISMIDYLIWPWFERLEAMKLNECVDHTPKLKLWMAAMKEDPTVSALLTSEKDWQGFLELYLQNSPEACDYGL
Fam108B counter – mouse Fam108B serine hydrolase inhibitors, primary screen, counter-screen for RBBP9 inhibitor project, biochemical, fluorescence polarization | inhibition, % at 9.51 µM | AID 1947, 2009 | 300,000 tested, 0.33% active | recombinant Fam108B, FP-Rh probe fluorescence polarization;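 active = inhibition above the screen mean inhibition plus 3 SD, computed separately per campaign, cut at about 18% in these data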;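 also: inhibitors lower polarization as less probe binds the enzyme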
PAD4 FP conf – human PAD4 inhibitors, confirmation, biochemical, fluorescence polarization; inhibition, % at 6.36 µM; 1,200 tested, 28% active; recombinant PAD4, RCA probe fluorescence polarization; shares compounds with PAD4 inh; AID 488796, 2010;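 active = mean inhibition across replicates above the hit cutoff set by the earlier primary screen, cut at about 15% in these data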;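 also: inhibitors block active-site labeling by the probe so polarization falls; 0% = PAD4 with probe and DMSO and 100% = probe without PAD4 enzyme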
Numbers without * were called inactive; . = no result shown. Only some compounds are listed: those with a hit (about 2.3% of all), similar ones and a draw of the others.

SMILES	PME-1 inh	PAD4 inh	pPAFAH FP inh	GSTO1 counter	Fam108B counter	PAD4 FP conf
CC(=O)c1ccc(NC(=O)COC(=O)Cc2ccsc2)cc1	.	-2	10	.	.	.
COc1ccc(-c2nc(C(=O)NCCCN3CCOCC3)cc3c2[nH]c2ccccc23)cc1OC	-6	59*	9	-16	-2	67*
Cc1ccc(-n2sc3ccccc3c2=O)cc1	-6	53*	1	-6	4	30*
Oc1ccc2ccccc2c1C=NCc1ccccc1	11	19*	0	34	10	-2
Cc1nnc(N/N=C/c2ccc(-c3ccc(Br)cc3)o2)n1N	1	24*	10	13	1	5
COc1ccc(CNc2cc(C)ccn2)c(O)c1	-3	3	5	24	-1	.
Clc1ccc(-n2nnnc2Sc2ncnc3sccc23)cc1	-7	21*	0	-17	-9	21*
COc1ccc(C(=O)CSc2cc(C)nc3nc(C)nn23)cc1OC	7	28*	-6	-2	6	26*
CCc1nn(-c2ccccc2)c2c1-c1cc(OC)c(OC)cc1C1(N2)C(=O)Nc2ccccc21 (stereo unspecified)	4	-2	5	3	0	.
Cc1ccc(C)c(N2CCN(C(=O)c3cc(S(=O)(=O)N4CCOCC4)ccc3F)CC2)c1	-5	0	5	-3	4	.
COc1ccc(C(C(=O)NC2CCCC2)N(C(=O)c2ccoc2C)c2ccc(C)cc2)cc1 (stereo unspecified)	3	-1	0	2	-3	.
CC(C)(C)c1cc[n+](-c2[nH]c(=O)sc2/C=N/NC([S-])=Nc2ccccc2)cc1	6	17*	9	31	6	13
CCCCc1cc(=O)oc2cc(O)ccc12	2	24*	3	-2	-1	4
Cc1cccc(C(=O)OCC(=O)NN2C(=O)NC3(CCC(C)CC3)C2=O)c1O (stereo unspecified)	-2	2	3	-4	0	.
COc1ccc(C(=O)Nc2nc3ccccc3s2)c(OC)c1	-50	22*	-2	-14	-9	55*
CCOc1ccc(S(=O)(=O)Nc2ncn[nH]2)cc1	1	1	7	1	2	.
Cc1nn(-c2ccccc2)c2c1C(c1ccccc1)C(C#N)=C(N)O2 (stereo unspecified)	3	61*	5	37*	4	14
O=S(=O)(NC1CCN(S(=O)(=O)c2c(F)cccc2F)CC1)c1ccc2c(c1)OCCO2	.	0	-3	.	.	.
CCc1ccccc1NC(=O)CNC(=O)c1ccccc1OCc1c(C)noc1C	4	-1	3	5	-2	.
O=C1CCCC2=C1C(c1ccc(Br)cc1)c1c([nH]c(=S)[nH]c1=O)N2 (stereo unspecified)	4	-9	2	-2	3	.
CCCS(=O)(=O)c1cn2cccc(N)c2c1S(=O)(=O)CCC	0	18*	17	15	5	7
c1ccc2c(c1)Cn1nnnc1-2	4	33*	-2	3	4	-2
O=c1c2ccccc2sn1-c1ccc(F)cc1	-1	42*	2	.	.	29*
Cc1ccc(N2CC(C(=O)Nc3cccnc3)CC2=O)cc1Cl (stereo unspecified)	-2	-10	-3	-7	1	.
O=C(C1CC(=O)N(c2ccccc2)C1)N1CCN(c2ccccc2)CC1 (stereo unspecified)	0	-4	-1	-1	-2	.
SMILES	PME-1 inh	PAD4 inh	pPAFAH FP inh	GSTO1 counter	Fam108B counter	PAD4 FP conf
O=C(CCN1C(=O)c2ccccc2C1=O)C1=NN[C@@H]2C(=O)N(c3ccc4c(c3)OCO4)C(=O)[C@H]12	-4	-1	1	0	1	.
CCc1ccc(/C=N/n2c(COc3ccccc3)n[nH]c2=S)cc1	-2	32*	6	-1	0	13
COC(=O)c1ccccc1-c1ccc(C(c2c(C)[nH][nH]c2=O)c2c(C)[nH][nH]c2=O)o1	-3	54*	-1	65*	4	13
CN(C)S(=O)(=O)c1cccc(NC(=O)COC(=O)CCSc2ccc(Cl)cc2)c1	1	-1	18	6	3	.
CCC(C)n1c(NC(=O)c2ccccc2)c(C#N)c2nc3ccccc3nc21 (stereo unspecified)	-5	29*	14	24	-8	-17
O=C(NCC1CCCO1)C1CCCN1C(=O)Nc1ccc(Cl)c(Cl)c1 (stereo unspecified)	-3	-3	-1	0	1	.
O=C(Nc1ccc(OC(F)(F)F)cc1)NC1CCC(Oc2ccc(C(=O)O)cc2)CC1 (stereo unspecified)	6	0	3	.	.	.
O=C1C(Br)=Cc2cccc3cccc1c23	9	91*	5	6	9	62*
CCOC(=O)C1CCN(C2=C(NS(=O)(=O)c3ccc(Cl)cc3)C(=O)c3ccccc3C2=O)CC1	11	-1	12	18	6	.
C=CCNC(=S)N/N=C/c1ccc(-c2ccc(Br)cc2)o1	8	-3	6	0	4	.
O=C(O)CCN1C(=O)C2C3CC(C2C1=O)C1C(c2ccccc2)c2sc(=O)[nH]c2SC31 (stereo unspecified)	-1	17*	1	3	-1	-5
CC(NC(=O)C1CCN(C(=O)Nc2ccccc2)CC1)c1ccc(Cl)cc1 (stereo unspecified)	-6	4	1	.	.	.
O=C(O)CSCC(=O)Nc1ccc(-c2nc3ccccc3s2)cc1	-5	30*	16	-28	-1	31*
O=C1CCNc2ccc(-c3ccccc3)cc21	-2	-1	2	-4	-2	.
Cc1nnc(N/N=C\c2ccc(-c3cccc(C(=O)O)c3)o2)n1N	0	30*	0	20	1	-6
Fc1ccccc1-c1cc2ccccc2cn1	-4	15*	-2	.	.	12
Nn1cnnc1N/N=C/c1ccc(F)cc1	3	41*	5	18	-4	3
CN(C)Cc1c(O)ccc2c3c(c(=O)oc12)CCCCC3	0	2	5	3	3	.
COCCn1cnc2c1c(=O)n(Cc1ccc(C#N)cc1)c(=O)n2Cc1ccccc1	0	20*	4	9	3	2
CCC(=O)N(Cc1cc(=O)[nH]c2ccccc12)c1ccccc1C	10	18*	1	-4	0	22*
CC(=O)N1CCN(c2ccc(NCc3cccs3)cc2)CC1	2	17*	15	15	5	-3
COc1cccc(-c2cc(=O)[nH][nH]2)c1	-1	38*	3	17	-4	-5
CCN(c1ccccc1)c1cc2ccccc2c(=O)[nH]1	-1	16*	3	29	10	-2
CC(C)[C@H](NC(=O)N1c2ccccc2NC(=O)[C@@H]1C(C)C)C(=O)N1CCC[C@H]1C(=O)O	4	5	-2	7	0	.
